Reference: PubChem BioAssay (NCATS)
Unmarked numbers belong to inactive results. Calls follow the shape of the dose curve; as a rule, active = well fitted curve in the direction sought with a large enough effect; inconclusive = small, poorly fitted or top-dose-only effect, or another doubt; inactive = no such curve, though single readings can be large; an effect the other way counts as inactive or inconclusive. Results filed as inconclusive are left out.

Test system: not listed separately
Assay: Cell Viability - LYMP1-002 - Assay at 40 hr (AID 994);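 also: 0% = DMSO only and full inhibition = 92 µM tetraoctylammonium bromide; nearly all actives have a fitted effect of over 60% in size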
Details: LYMP1-002 lymphoblastoid cell viability; series mostly up to 92.2 µM; viability change, negative = cytotoxic: at the top concentration
How it was run: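 Cytotoxicity was read as loss of cellular ATP (CellTiter-Glo luminescence) after 40 hr compound exposure at 37 C of 2500 LYMP1-002 lymphoblastoid cells per well. Concentration-response data were fitted with the standard Hill equation to give AC50.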

Structure (SMILES)	viability change, negative = cytotoxic [%]
COC(=O)C(c1ccccc1)C1CCCCN1 (stereo not given)	-4.52
C[C@]12CCC(=O)C=C1CC[C@@H]1[C@@H]2CC[C@@]2(C)[C@H]1CC[C@]2(C)O	-22.9
C[C@]1(O)CC[C@H]2[C@@H]3CCC4=CC(=O)CC[C@]4(C)[C@@]3(F)[C@@H](O)C[C@@]21C	-8
CCC(C)(C)c1ccc(O)cc1	-6.15
CCCC(C)(COC(N)=O)COC(N)=O	3.5
Nc1ccccc1C(=O)O	-6.78
Nc1ccccc1	-1.32
CN1C[C@H](C(=O)N[C@]2(C)O[C@@]3(O)[C@@H]4CCCN4C(=O)[C@H](Cc4ccccc4)N3C2=O)C=C2c3cccc4[nH]cc(c34)C[C@H]21	-27.3
Oc1ccc(Cl)cc1	-4.14

Target: Alpha-galactosidase (Coffea arabica) (UniProt Q42656)
Sequence (Q42656 whole entry, looked up): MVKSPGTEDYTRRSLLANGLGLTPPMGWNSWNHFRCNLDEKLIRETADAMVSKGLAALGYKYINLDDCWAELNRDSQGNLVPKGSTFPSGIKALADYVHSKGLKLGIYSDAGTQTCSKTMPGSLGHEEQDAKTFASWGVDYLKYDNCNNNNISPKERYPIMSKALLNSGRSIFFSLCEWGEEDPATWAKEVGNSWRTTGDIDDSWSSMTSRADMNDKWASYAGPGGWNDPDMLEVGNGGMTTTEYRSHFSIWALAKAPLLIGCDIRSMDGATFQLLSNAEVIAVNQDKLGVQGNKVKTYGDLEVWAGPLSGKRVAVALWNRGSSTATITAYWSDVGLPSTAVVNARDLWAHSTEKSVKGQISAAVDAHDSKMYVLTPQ
Assay: Counterscreen for Glucocerebrosidase Inhibitors: qHTS Assay for Coffee Bean alpha-Galactosidase at pH 5.9 (AID 998);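 also: plate controls were uninhibited enzyme for no effect and no-enzyme basal signal for full effect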
Details: coffee bean alpha-galactosidase enzyme assay; series mostly up to 76.9 µM; activity, negative = inhibition: at the top concentration
How it was run: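 In 50 mM citric acid pH 5.9 with 0.005% Tween-20, coffee bean enzyme hydrolyses 80 uM 4-MU alpha-D-galactopyranoside over 20 min at RT. Activity is normalized to controls; AC50 comes from Hill-modelled concentration-response data.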

Structure (SMILES)	activity, negative = inhibition [%]
COc1ccc2[nH]cc(CCNC(C)=O)c2c1	-1.06
CN1CCN(CCC=C2c3ccccc3Sc3ccc(S(=O)(=O)N(C)C)cc32)CC1	-0.516
NC(N)=NC(=O)Cc1c(Cl)cccc1Cl	1.9
CC(C)NNC(=O)c1ccncc1	-2.28
COc1ccc(C2CNC(=O)C2)cc1OC1CCCC1 (stereo not given)	-1.66
C[C@H](CS)C(=O)N1CCC[C@H]1C(=O)O	-2.02
NC(=O)c1cnccn1	-0.719
Cc1nc2ccccn2c(=O)c1CCN1CCC(C(=O)c2ccc(F)cc2)CC1	1.47
CN=C(NC#N)NCCSCc1nc[nH]c1C	-0.272
Cc1ccc(Cl)c(Nc2ccccc2C(=O)O)c1Cl	-1.13
Nc1nc2ccc(OC(F)(F)F)cc2s1	0.112
Cc1nc2c([nH]1)c(=O)n(C)c(=O)n2Cc1ccco1	-1.62
Cc1cnc(NC(=O)C2=C(O)c3ccccc3S(=O)(=O)N2C)s1	-1.8
CN1CCC[C@@H]1c1cccnc1	-0.508
C[N+](C)(C)CCOC(N)=O	-0.892
CC(C)C(=O)c1c(C(C)C)nn2ccccc12	1.53
CC(=O)Oc1cc(C(C)C)c(OCCN(C)C)cc1C	-0.373
CCO/C([O-])=N/c1c[n+](N2CCOCC2)no1	-1.51
CN1CCN(CC(=O)N2c3ccccc3C(=O)Nc3cccnc32)CC1	-0.865
CC(C)(C)NC[C@H](O)COc1nsnc1N1CCOCC1	3.55
CC(=O)OCC(=O)[C@@]1(O)CC[C@H]2[C@@H]3CCC4=CC(=O)CC[C@]4(C)[C@H]3C(=O)C[C@@]21C	1.17
O=c1c(-c2ccc(O)cc2)coc2cc(O)cc(O)c12	2.13
CNCCCC12CCC(c3ccccc31)c1ccccc12	-0.193
CN1C(C(=O)Nc2ccccn2)=C(O)c2ccccc2S1(=O)=O	-3.18
CCN(CC)CCNC(=O)c1cc(S(C)(=O)=O)ccc1OC	-0.865
NC(N)=Nc1nc(CSCC/C(N)=N/S(N)(=O)=O)cs1	1
